Test results published in PubChem BioAssay AID1159580 (chemical genetic matrix, 2015).
The campaign covered roughly 5,500 compounds. About 2,000 (36%) were called active. Not shown: some 18% with an inconclusive outcome. No stated cut-off is given here; in the data, active means normalized growth mostly below about 0.91 (no sharp cut-off); inconclusive means no clear call, values can overlap the other calls; inactive means mostly above about 0.92. The list shows a part of the results.

Experiment: chemical genetic growth profiling, strain panel (AID 1159580);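 further: tested at 20 µM; growth read once vehicle control cultures reached saturation at 30 °C; 1 = growth at the plate median or of vehicle wells; lower values mean less growth of the strain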
Details: growth OD

Measured: normalized growth

O=C(O)c1ccccc1O
inactive: S. cerevisiae deletion strains, locus YJR066W, strain TOR1, hits give low values 0.951 | S. cerevisiae deletion strains, locus YJR075W, strain HOC1, hits give low values 1.01 | S. cerevisiae deletion strains, locus YKL009W, strain mrt4, hits give low values 1.05 | S. cerevisiae deletion strains, locus YKL068W, hits give low values 0.982 | S. cerevisiae deletion strains, locus YKL085W, strain MDH1 (second series), hits give low values 0.989 | S. cerevisiae deletion strains, locus YKL085W, strain MDH1, hits give low values 0.989 | S. cerevisiae deletion strains, locus YKL160W, strain elf1, hits give low values 0.971 | S. cerevisiae deletion strains, locus YKL190W, strain CNB1, hits give low values 0.998 | S. cerevisiae deletion strains, locus YKR001C, strain vps1, hits give low values 1.02 | S. cerevisiae deletion strains, locus YKR091W, strain srl3, hits give low values 0.99 | S. cerevisiae deletion strains, locus YLL001W, strain dnm1, hits give low values 0.97 | S. cerevisiae deletion strains, locus YLL026W, hits give low values 0.991 | S. cerevisiae deletion strains, locus YLL041C, strain sdh2, hits give low values 0.99 | S. cerevisiae deletion strains, locus YLR027C, strain aat2, hits give low values 0.997 | S. cerevisiae deletion strains, locus YLR039C, strain RIC1, hits give low values 0.978 | S. cerevisiae deletion strains, locus YLR058C, strain SHM2, hits give low values 0.994 | S. cerevisiae deletion strains, locus YLR102C, strain apc9, hits give low values 1.01 | S. cerevisiae deletion strains, locus YLR113W, strain HOG1, hits give low values 0.987 | S. cerevisiae deletion strains, locus YLR221C, strain rsa3, hits give low values 1 | S. cerevisiae deletion strains, locus YLR258W, strain gsy2, hits give low values 0.979 | S. cerevisiae deletion strains, locus YLR262C, strain YPT6 (second series), hits give low values 0.957 | S. cerevisiae deletion strains, locus YLR262C, strain YPT6, hits give low values 0.973 | S. cerevisiae deletion strains, locus YLR268W, strain sec22, hits give low values 1.04 | S. cerevisiae deletion strains, locus YLR320W, strain mms22, hits give low values 1.03 | S. cerevisiae deletion strains, locus YLR330W, strain CHS5, hits give low values 1 | S. cerevisiae deletion strains, locus YLR342W, strain FKS1 (second series), hits give low values 1.01 | S. cerevisiae deletion strains, locus YLR342W, strain FKS1, hits give low values 0.975 | S. cerevisiae deletion strains, locus YLR357W, strain rsc2, hits give low values 0.956 | S. cerevisiae deletion strains, locus YLR370C, strain arc18, hits give low values 0.988 | S. cerevisiae deletion strains, locus YLR371W, strain rom2, hits give low values 1.01 | S. cerevisiae deletion strains, locus YLR384C, strain iki3, hits give low values 0.96 | S. cerevisiae deletion strains, locus YLR418C, strain cdc73, hits give low values 1.01 | S. cerevisiae deletion strains, locus YML016C, strain PPZ1, hits give low values 1 | S. cerevisiae deletion strains, locus YML032C, strain rad52, hits give low values 1.04 | S. cerevisiae deletion strains, locus YML120C, strain ndi1, hits give low values 0.985 | S. cerevisiae deletion strains, locus YML124C, strain tub3, hits give low values 1.01 | S. cerevisiae deletion strains, locus YMR058W, strain fet3, hits give low values 0.998 | S. cerevisiae deletion strains, locus YMR078C, strain ctf18, hits give low values 1.02 | S. cerevisiae deletion strains, locus YMR125W, strain sto1, hits give low values 0.923 | S. cerevisiae deletion strains, locus YMR129W, hits give low values 0.971 | S. cerevisiae deletion strains, locus YMR205C, strain PFK2, hits give low values 0.985 | S. cerevisiae deletion strains, locus YMR223W, strain ubp8, hits give low values 1.02 | S. cerevisiae deletion strains, locus YMR231W, strain pep5, hits give low values 0.976 | S. cerevisiae deletion strains, locus YMR307W, strain GAS1, hits give low values 0.965 | S. cerevisiae deletion strains, locus YNL067W, strain RPL9B, hits give low values 0.998 | S. cerevisiae deletion strains, locus YNL071W, strain lat1, hits give low values 0.986 | S. cerevisiae deletion strains, locus YNL153C, strain GIM3, hits give low values 1.01 | S. cerevisiae deletion strains, locus YNL183C, strain NPR1, hits give low values 0.951 | S. cerevisiae deletion strains, locus YNL209W, strain ssb2, hits give low values 0.968 | S. cerevisiae deletion strains, locus YNL233W, strain BNI4, hits give low values 1 | S. cerevisiae deletion strains, locus YNL248C, strain rpa49, hits give low values 0.958 | S. cerevisiae deletion strains, locus YNL250W, strain rad50, hits give low values 1 | S. cerevisiae deletion strains, locus YNL271C, strain bni1, hits give low values 0.995 | S. cerevisiae deletion strains, locus YNL298W, strain CLA4, hits give low values 1.02 | S. cerevisiae deletion strains, locus YNL307C, strain MCK1, hits give low values 1.02 | S. cerevisiae deletion strains, locus YNL322C, strain KRE1 (second series), hits give low values 0.974 | S. cerevisiae deletion strains, locus YNR049C, strain mso1, hits give low values 0.979 | S. cerevisiae deletion strains, locus YNR052C, strain pop2, hits give low values 1.02 | S. cerevisiae deletion strains, locus YOL006C, strain TOP1, hits give low values 1.09 | S. cerevisiae deletion strains, locus YOL012C, strain htz1 1.01 | S. cerevisiae deletion strains, locus YOL147C, strain pex11, hits give low values 1.01 | S. cerevisiae deletion strains, locus YOR001W, strain rrp6, hits give low values 0.982 | S. cerevisiae deletion strains, locus YOR061W, strain CKA2, hits give low values 0.999 | S. cerevisiae deletion strains, locus YOR069W, strain VPS5, hits give low values 0.993 | S. cerevisiae deletion strains, locus YOR070C, strain gyp1, hits give low values 0.982 | S. cerevisiae deletion strains, locus YOR080W, strain dia2, hits give low values 0.983 | S. cerevisiae deletion strains, locus YOR083W, strain WHI5, hits give low values 0.988 | S. cerevisiae deletion strains, locus YOR106W, strain vam3, hits give low values 0.952 | S. cerevisiae deletion strains, locus YOR136W, strain idh2, hits give low values 1.02 | S. cerevisiae deletion strains, locus YOR144C, strain elg1, hits give low values 1.01 | S. cerevisiae deletion strains, locus YOR184W, strain ser1, hits give low values 1.02 | S. cerevisiae deletion strains, locus YOR231W, strain MKK1, hits give low values 0.98 | S. cerevisiae deletion strains, locus YOR265W, strain rbl2, hits give low values 0.976 | S. cerevisiae deletion strains, locus YOR270C, strain vph1, hits give low values 0.944 | S. cerevisiae deletion strains, locus YOR290C, strain snf2, hits give low values 1 | S. cerevisiae deletion strains, locus YOR316C, strain cot1, hits give low values 1.02 | S. cerevisiae deletion strains, locus YPL051W, strain arl3, hits give low values 0.986 | S. cerevisiae deletion strains, locus YPL078C, strain atp4, hits give low values 0.961 | S. cerevisiae deletion strains, locus YPL106C, strain sse1, hits give low values 0.954 | S. cerevisiae deletion strains, locus YPL240C, strain hsp82, hits give low values 0.976 | S. cerevisiae deletion strains, locus YPL256C, strain CLN2, hits give low values 1.05 | S. cerevisiae deletion strains, locus YPR119W, strain clb2, hits give low values 1.01 | S. cerevisiae deletion strains, locus YPR141C, strain kar3, hits give low values 0.994 | S. cerevisiae deletion strains, locus YPR163C, strain tif3, hits give low values 1.01 | S. cerevisiae deletion strains, locus YPR167C, strain met16, hits give low values 1.01 | S. cerevisiae deletion strains, strain wtn01, hits give low values 1.01 | S. cerevisiae strains, strain wild type, hits give low values 0.999
